# Tb PYK inh: T. brucei pyruvate kinase inhibition. Q57TT1. TbPYK enzyme, Kinase-Glo Plus ATP luminescence, 45 min. Potency, µM (top dose mostly 76.8 µM), inactives show top-dose activity, negative = inhibition, hits mostly inhibitors. 0.12% of 410,000 active. AID 624173; note: potency is the fitted concentration of half-maximal effect; % is set by controls: 0 for no effect and ±100 for the full control effect; nearly all actives have a fitted effect of over 50% in size
#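 TbPYK + substrate in 50 mM TEA pH 7.2, 100 mM KCl, 10 mM MgCl2, 0.05% BSA, 0.01% Tween-20; cpd pinned; ADP 130 uM final; 45 min RT; Kinase-Glo Plus 10 min; luminescence endpoint.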
# AMA1 RON2 block: AMA1-RON2 (P. falciparum) interaction inhibition; 0.2% of 360,000 active; Potency, µM (titrated, usually from 58.2 µM), for the others: at the highest dose activity change, negative = inhibition, hits mostly inhibitors; AlphaScreen AMA1-biotinylated RON2 peptide binding;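 note: potency is the fitted concentration of half-maximal effect; 0% = vehicle wells and -100% = peptide control; nearly all actives have a fitted effect of over 45% in size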
#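 AMA1 (3D7) with his tag at 25 nM final met compounds first, then biotinylated RON2 peptide at 25 nM; detection used donor plus acceptor beads, 10 µg/mL apiece, read by AlphaScreen after 30 min at room temperature.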
# RE007 growth inh: less growth of the S. pombe RE007 Vpr strain; S. pombe RE007 Vpr strain, BacTiter-Glo ATP luminescence, 24 h; 0.21% of 360,000 active; AID 651644; Potency, µM (titrated, usually from 92.2 µM), without a hit: top-dose activity change, negative = less growth, hits mostly inhibitors; active = well fitted falling curve with a large enough effect; inconclusive = small, poorly fitted or top-dose-only effect; inactive = no such curve, though single readings can be large or run the other way; note: potency is the fitted concentration of half-maximal effect; % is set by controls: 0 for no effect and ±100 for the full control effect; nearly all actives have a fitted effect of over 50% in size
#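 Fission yeast RE007 carrying one integrated HIV-1 vpr copy, seeded at OD 0.01 in PMG+AL medium with 23 nL pinned compound. Grown 24 h at 30 degrees; viability read by BacTiter-Glo luminescence after 5 min.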
# LmPK inh: inhibitors of Leishmania mexicana pyruvate kinase | Q27686 | purified LmPK, Kinase-Glo ATP luminescence, 1 h | Potency, µM (titrated, usually from 57.5 µM), for inactives: top-dose activity change, negative = inhibition, hits mostly inhibitors | 0.37% of 290,000 active; note: potency is the fitted concentration of half-maximal effect; % is set by controls: 0 for no effect and ±100 for the full control effect
# Target sequence (Q27686 whole entry, looked up): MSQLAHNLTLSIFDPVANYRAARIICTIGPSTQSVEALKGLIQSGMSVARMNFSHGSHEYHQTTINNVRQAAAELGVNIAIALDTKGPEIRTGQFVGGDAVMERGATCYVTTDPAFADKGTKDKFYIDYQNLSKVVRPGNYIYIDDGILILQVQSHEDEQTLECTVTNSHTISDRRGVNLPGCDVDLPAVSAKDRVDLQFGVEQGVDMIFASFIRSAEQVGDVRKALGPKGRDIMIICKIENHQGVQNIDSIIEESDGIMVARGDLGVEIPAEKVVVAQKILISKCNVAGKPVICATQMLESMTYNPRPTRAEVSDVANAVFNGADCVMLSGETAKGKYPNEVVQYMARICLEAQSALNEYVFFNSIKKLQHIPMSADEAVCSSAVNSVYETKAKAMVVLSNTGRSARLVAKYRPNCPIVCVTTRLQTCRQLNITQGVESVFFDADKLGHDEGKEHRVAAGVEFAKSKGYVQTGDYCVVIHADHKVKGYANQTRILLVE
#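 Purified LmPK (0.1 nM) with 0.5 mM PEP and 0.1 mM ADP in imidazole buffer pH 7.2 with MgCl2/KCl, 1 h at room temperature. ATP formed was read by luciferase luminescence and normalized to no-enzyme and uninhibited controls.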
# NS1 function inh: inhibitors of influenza NS1 protein function. 0.4% of 270,000 active. Potency, µM (titrated, usually from 46.1 µM), without a hit: at the top dose activity, positive = more growth; calls by dose curve; note: potency is the fitted concentration of half-maximal effect; actives are rising curves; nearly all actives have a fitted effect of over 50% in size
#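 S. cerevisiae expressing influenza A NS1, grown in glucose, washed, then diluted 1:100 into pH 6.0 -URA galactose medium with 23 nl compound. Growth recovery read as OD600; NS1-free strain serves as control.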
# Flu NS1 inh: validation of influenza NS1 protein function inhibitors; shares compounds with NS1 function inh; influenza NS1 function cell assay, 15-point titration; activity change, negative = inhibition, % at 32.9 µM; 1,400 tested, under 10 active; AID 492980; calls by dose curve; note: 0% is about no effect
# * = called active by the depositor; ? = inconclusive; . = no result shown; [ ] = remark or other dose. Only some compounds are listed: those with a hit (about 0.92% of all), similar ones and a draw of the others. Unless noted, calls come from the whole dose curve; as a rule, active = well fitted curve in the direction sought with a large enough effect; inconclusive = small, poorly fitted or top-dose-only effect, or another doubt; inactive = no such curve, though single readings can be large; an effect the other way counts as inactive or inconclusive.
SMILES,Tb PYK inh,AMA1 RON2 block,RE007 growth inh,LmPK inh,NS1 function inh,Flu NS1 inh
CCc1cc[n+](-c2nc([O-])sc2C=O)cc1,-9.1%,-2.9%,-1.7%,-4.0%,2.2%,.
CN(CC(=O)Nc1sccc1C#N)C1CCCCC1,-2.0%,49.5%,-4.2%,1.2%,7.94µM*,-13.6
Cc1ccc(N2C(=O)C3C4C=CC(CC4)C3C2=O)cc1[N+](=O)[O-] (stereo unspecified),1.2%,-4.4%,-10.9%,35.7%,-12.9%,.
COc1ccc(N2CCN(C(=O)c3nc(-c4ccc(Cl)cc4)n4c3CCCCC4)CC2)cc1,11.6%,.,.,.,.,.
CNC1C(O)C(OC2C(NC(=O)C(O)CN)CC(N)C(OC3OC(CN)C(O)C(O)C3O)C2O)OCC1(C)O (stereo unspecified),1.1%,.,.,.,.,.
CCOc1ccc(CCNC(=O)C2CCCN(S(=O)(=O)c3c(C)n[nH]c3C)C2)cc1OCC (stereo unspecified),-7.7%,-7.5%,-10.4%,1.6%,2.51µM*,-27.4
N#C/C(=C/c1ccc(N2CCCCC2)o1)C(=O)Nc1ccc2ccccc2c1,-1.5%,-5.7%,-4.1%,-3.4%,11.2µM*,1.5
COc1ccccc1NC(=O)CN(c1ccc(C)cc1)S(=O)(=O)c1c(C)n[nH]c1C,-3.9%,?,10.0%,11.4%,?,-11.3
Cc1ccc(Cn2c(C(=O)O)c(CNCc3ccc(OC(C)C)cc3)c3ccc(C)cc32)cc1,-0.4%,.,.,.,.,.
COc1ccc(OC)c(CNC(=O)C2CCN(S(=O)(=O)c3cn(C)cn3)CC2)c1,-5.4%,.,.,.,.,.
COc1ccc(OC)c(NC(=O)Cc2c(C)n(C(=O)c3ccc(Cl)cc3)c3ccc(OC)cc23)c1,3.9%,.,.,.,.,.
CN(C(=O)COC(=O)CCc1c[nH]c2ccccc12)C(c1ccccc1)c1ccccc1,4.9%,-23.8%,-11.9%,5.7%,8.91µM*,-13.6
CCOc1ccc(C(C#N)N2CCOCC2)cc1OC (stereo unspecified),-6.6%,0.9%,-8.7%,7.2%,15.8µM*,?
Cc1ccc(S(=O)(=O)C/N=C(/NC(=S)N(c2ccccc2)c2ccccc2)c2ccccc2)cc1,-26.0%,11.0%,2.2%,-11.6%,10µM*,?
CCC(N)CCc1c[nH]c2ccccc12 (stereo unspecified),-9.1%[157 µM],.,.,.,.,.
COc1cc(OC)c(NC(=O)c2cc(C(C)=O)n3ccccc23)cc1Cl,-3.2%,.,.,.,.,.
CC(C)=CCN1CCN(Cc2cn(C(C)C)c3ccccc23)CC1CCO (stereo unspecified),3.3%,-6.8%,1.4%,4.6%,11.2µM*,25.6
CCN(CC)c1ccc(NC(=O)CSc2nnc3nc(C)cc(C)n23)cc1,-24.3%,-11.8%,-6.0%,0.2%,?,-21.7
Cc1ccc(S(=O)(=O)N2CCc3nc(COc4ccccc4)c4c(c3C2)CO[C@@H](C)C4)cc1,.,.,.,-4.4%[11.5 µM],.,.
Cc1cc(C)c(NC(=O)C(=O)NCC(c2cccnc2)N2CCN(c3ccccc3F)CC2)c(C)c1 (stereo unspecified),-3.0%,.,.,.,.,.
CCOC(=O)c1c(-c2cccs2)csc1N,-17.8%,2.2%,-3.1%,0.9%,-4.3%,.
CC(C)c1ccc(C(O)(C(=O)O)c2ccc(C(C)C)cc2)cc1,.,.,.,.,-2.8%,.
CCOC(=O)CCCNC(=O)N1CCc2nc(-c3ccccc3)c3c(c2C1)CO[C@@H](C)C3,.,.,.,-4.1%[11.5 µM],.,.
Cc1onc(-c2ccccc2Cl)c1C(=O)Nc1nnc(-c2cccc([N+](=O)[O-])c2)s1,0.1%,82.3%,13.3%,9.2%,10µM*,-1.2
COc1ccccc1-n1c(-c2cc(-c3ccc(F)cc3)n[nH]2)n[nH]c1=S,?,47.0%,7.6%,-27.7%,4.8%,.
SMILES,Tb PYK inh,AMA1 RON2 block,RE007 growth inh,LmPK inh,NS1 function inh,Flu NS1 inh
COc1ccc(N(CC(=O)NCCSC2CCCCC2)S(=O)(=O)c2ccccc2)c(OC)c1,.,.,.,-4.2%,3.98µM*,-7.8
COc1ccccc1-n1c(SCC(=O)N2CCOCC2)nc(O)c(Cc2ccccc2)c1=O,-2.1%,28.8%,14.6%,-10.4%,?,13.0
CCN(CC)c1ccccc1,0.8%,7.6%,1.0%,.,.,.
CCOC(=O)c1cc(-c2ccccc2)n(-c2cccc(C(=O)Nc3ccc(OC)cc3)c2)c1C,-4.4%[15.4 µM],.,.,.,.,.
CCN(CC)CCOC(=O)CCc1cccc2ccccc12,11.2%,-3.8%,3.4%,-2.8%,-5.7%,.
COc1ccc(OC)c([C@@H]2Nc3ccc(C(=O)O)cc3[C@@H]3C=CC[C@@H]32)c1,-26.9%,.,.,.,.,.
Cc1ccc(C)c(S(=O)(=O)c2cn(C)c3cc(N4CCCCC4C)c(F)cc3c2=O)c1 (stereo unspecified),0.9%,.,.,.,.,.
CC(C)CC(=O)Nc1sc2c(c1C#N)CC(C)(C)NC2(C)C,8.9%,-3.5%,-14.1%,1.2%,10µM*,-1.1
Cc1ccc(C)c(S(=O)(=O)Nc2ccccc2C(=O)Nc2ccc(S(=O)(=O)Nc3ncccn3)cc2)c1,-13.5%,2.8%,-2.6%,-7.4%,11.2µM*,24.7
Cc1cccc(C(=O)Oc2ccccc2/C=N/NC(=O)c2ccc(NC(=O)C(C)(C)C)cc2)c1,-4.7%,3.9%[11.6 µM],-14.1%,1.7%,20µM*,31.8
CCCN1CCc2cc(O)cc3c2C1Cc1ccc(O)c(O)c1-3 (stereo unspecified),.,.,.,.,18.1%,.
COc1cccc(-c2nc(-c3ccccc3)no2)c1,0.2%,32.7%,-28.7%,-9.9%,-63.3%,.
O=C(O)C1=C(C2CCCCC2)C(=O)c2ccccc21,-14.8%,1.6%,-8.1%,.,.,.
COc1ccc(OC)c(-n2c(-c3cccc(S(=O)(=O)N(C)C)c3)n[nH]c2=S)c1,-29.4%,5.4%,6.6%,?,.,.
CC/C(=N\NC(=O)c1ccc(CN(C)S(=O)(=O)c2ccc(C)cc2)cc1)c1ccc(OC(F)F)cc1,11.4%,10.0%,32.6%,1.9%,?,13.7
Cc1ccc2c(c1)CC1(CN2C)C(=O)NC(=O)N(c2cc(C)ccc2C)C1=O (stereo unspecified),1.6%,11.6%,-3.3%,3.9%,17.0%,.
Cc1ccc(-n2c(SCC(=O)Nc3ccc(C(=O)O)cc3)nnc2-c2ccncc2)cc1,1.8%,-4.7%,0.9%,3.2%,1.0%,.
O=c1ccn([C@@H]2O[C@H](CO)[C@@H](O)[C@H]2O)c(=O)[nH]1,4.2%,-5.6%,-10.2%[18.4 µM],-4.7%,12.6µM*,?
CCn1c(-c2ccc(OC)c(OC)c2)n[nH]c1=S,-12.5%,0.0%,6.8%,-24.8%,3.8%,.
C[C@@H](C(=O)O)c1ccc(C2CCCCC2)c2ccccc12,2.4%,.,.,.,.,.
Cc1cc2n(n1)CCC(=O)N2Cc1ccc(C(=O)Nc2ccc(F)cc2F)cc1,-10.2%,.,.,.,.,.
COc1ccc(Cl)cc1NC(=O)c1cc2ccc3ccc(C)[nH]c3c2n1,-5.6%,.,.,.,.,.

# Source: PubChem
